# Measurements reported in PubChem BioAssay (NCI).
# The panel holds about 83,000 compounds, 20% with a hit somewhere; the sample as a whole holds those more often.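 How to read the values: 0–100, growth inhibition (40 = 60% inhibited); 0, no net growth; -100 to 0, cell death (-40 = 40% of starting cells died; -100 = all dead).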 Unmarked numbers belong to inactive results. Activity calls are given as the source filed them. The calls were made as follows: active = growth percent below 10; inactive = the rest.
# Test system: MDA-MB-468 breast
# Test: NCI-60 one-dose screen, 48 h (100 = growth as untreated, 0 = no growth, -100 = all killed)
# Details: 10 µM unless noted
row,Structure (SMILES),growth
1,COc1ccc(C2=NN3C(C2)c2cc(Br)ccc2OC3c2ccncc2)cc1 (stereo not drawn),103%
2,Cc1cc(C)c(O)c(CNCCCCCCNCc2cc(C)cc(C)c2O)c1,-72.2% (active)
3,Cc1c(N2CN3C[C@H](C)N4CN(c5c(C)n(C)n(-c6ccccc6)c5=O)CN5C[C@@H](C)N(C2)C3C54)c(=O)n(-c2ccccc2)n1C (stereo partly drawn),97.1%
